Reference: PubChem BioAssay AID686970 (National Center for Advancing Translational Sciences (NCATS), 2013)
The campaign covered roughly 360,000 compounds. About 6,000 (1.7%) were called active. Roughly 8% stayed inconclusive and do not appear here. The call rests on the fitted dose curve; in most records, active means well fitted cell-killing curve with a large enough effect; inconclusive means small, poorly fitted or top-dose-only effect, or effect the other way; inactive means flat fitted curve, though single readings scatter. What follows is part of a selection rich in actives, with near analogues and random picks from the rest. Where a call stands in place of a potency, no number is given.

test: qHTS for induction of synthetic lethality in tumor cells producing 2HG: qHTS for the HT-1080-NT fibrosarcoma cell line; settings: HT-1080-NT fibrosarcoma viability, CellTiter-Glo ATP luminescence, 48 h; series mostly up to 46.1 µM;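 further: NT is the 2HG producing partner of a matched IDH1 knockdown line; nearly all actives have a fitted effect of over 55% in size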
Outline: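 Toxicity toward the 2HG-producing NT line was scored as %Activity, normalised to DMSO and no-cell wells, from CellTiter-Glo luminescence after 48 hours' treatment.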
Potency means the concentration at half of the fitted maximal effect.

| Compound | Potency | activity, negative = less viability |
| --- | --- | --- |
| COC(=O)c1ccc(C2CC(=O)Nc3cc(OC)c(OC)cc32)cc1 (stereo unspecified) | inactive | – |
| c1ccc(C(c2ccccc2)N2CCN(Cc3nnnn3C3CCCCC3)CC2)cc1 | inactive | – |
| CC1CCN(C(=O)c2ccc(S(=O)(=O)Cc3cc(F)ccc3F)c([N+](=O)[O-])c2)CC1 | 11.6 µM (active) | – |
| NC(c1ccccc1)c1csc(NC(=O)Nc2cccc(C(F)(F)F)c2)n1 (stereo unspecified) | 18.4 µM (active) | – |
| CC(C)(C(=O)NO)c1ccccc1 | inactive | – |
| COC(=O)[C@]12CCCCC=C1N(Cc1cccc3ccccc13)C(=O)[C@H](CC(=O)N1CCOCC1)C2 | inactive | – |
| COC(=O)C[C@@H]1C=C[C@@H](NS(=O)(=O)c2cccc(OC)c2)[C@@H](CO)O1 | inactive | – |
| O=C(Nc1ccc(Cl)c(C(F)(F)F)c1)C1Cc2c(-c3ccccc3Oc3ccccc3)ccnc2O1 (stereo unspecified) | inactive | – |
| O=C1CC[C@@H](C(=O)N2CSC[C@@H]2C(=O)Nc2ccc(C(F)(F)F)cc2)N1 | inactive | – |
| Cc1ccc(Cc2c(-c3ccc(C)cc3)nc3c4ccccc4ccn23)cc1 | inactive | – |
| COc1cccc(NC(=O)Nc2ccc(F)cc2)c1 | inactive | – |
| N#CCCN(C(=O)Nc1ccc(Cl)c(Cl)c1)C1CCCCC1 | inactive | – |
| CC(=O)c1nn(-c2ccccc2)c(=Nc2ccccc2)cc1C | inactive | – |
| Cc1ccc(C(=O)Nc2nc3ccc(Cl)cc3s2)o1 | inactive | – |
| Cc1cc(C)nc(S/C=C/C(=O)c2ccccc2)n1 | 5.17 µM (active) | – |
| Oc1ccc(/C=N/N(Cc2ccccc2)c2ccccc2)cc1 | 20.6 µM (active) | – |
| O=[N+]([O-])c1ccc(N2CCOCC2)cc1 | inactive | – |
| O=C1CCC(=O)N1CCC(=O)N(C(=O)NC1CCCCC1)C1CCCCC1 | inactive | – |
| C[C@@H]1CN([C@H](C)CO)C(=O)CCCn2cc(nn2)CO[C@H]1CN(C)S(=O)(=O)c1ccc(Oc2ccccc2)nc1 | inactive | – |
| COc1ccc(C(CC(=O)Nc2ccc(C)cc2)NC(=O)C(F)(F)F)cc1 (stereo unspecified) | inactive | – |
| Cc1cc(C)c(S(=O)(=O)NN=C2c3ccccc3[C@H]3Cc4csc[n+]4[C@@H]23)c(C)c1 | inactive | – |
| Cc1[nH]n(-c2ccc(Cl)cc2)c(=O)c1/C=N/n1c(C)nc2ccccc2c1=O | 23.1 µM (active) | – |
| COC(=O)C1(C(=O)OC)C/C=C\CN(S(=O)(=O)c2ccccc2[N+](=O)[O-])CCC1 | inactive | – |
| O=C(N/N=C/c1ccccc1O)C1CCCC1 | inactive | – |
| Cc1ccc(S(=O)(=O)N(Cc2cccc([N+](=O)[O-])c2)C(=O)N2CCN(C)CC2)cc1 | inactive | – |
| COc1ccc(CN2C(=O)C(CC(=O)NC3CCCCC3)CC(C(=O)N3CCOCC3)=C2C)cc1 (stereo unspecified) | inactive | – |

| Compound | Potency | activity, negative = less viability |
| --- | --- | --- |
| CCc1nc2c(OCc3ccc(F)c(F)c3)cccn2c1N(C)C(=O)c1ccco1 | inactive | – |
| Cc1cc(C(=O)Nc2nnc(C3CC3)s2)c(C)s1 | – | -2.13% [at 9.24 µM] (inactive) |
| O=C(O)C1CCCN1c1nc(Cl)ccc1[N+](=O)[O-] (stereo unspecified) | inactive | – |
| O=C(NCc1ccc(Cl)cc1)C1CCN(S(=O)(=O)c2cccs2)CC1 | inactive | – |
| CC1=C(C(=O)N2CCOCC2)CC(CC(=O)NCCCN(C)C)C(=O)N1Cc1ccc(C(C)(C)C)cc1 (stereo unspecified) | inactive | – |
| CN(C)CCOc1ccc(Cl)cc1C(C)(C)C | inactive | – |
| COc1ccc(Cl)cc1NC(=O)C1CC(=O)N(c2ccc(F)cc2)C1 (stereo unspecified) | inactive | – |
| Cc1nc2c(OCc3ccc(Cl)cc3Cl)cccn2c1N(C)CC1CC1 | 13 µM (active) | – |
| COc1ccccc1-c1cc2nc(NCc3cccc(Cl)c3)ccn2n1 | inactive | – |
| O=C(CSc1ccc(Cl)cc1)NC1CC1 | inactive | – |
| O=C(NCc1ccccc1)C1CNCC(C(=O)NCc2ccccc2)C1 (stereo unspecified) | inactive | – |
| C=CC(=O)OCCOCCOCCOCCOC(=O)C=C | 20.6 µM (active) | – |
| O=C(NCC1CCN(Cc2ccccc2Cl)CC1)Nc1cccc(Cl)c1 | inactive | – |
| N=c1n(Cc2ccc(Cl)cc2)c2ccccc2n1CC(O)c1ccco1 (stereo unspecified) | 23.1 µM (active) | – |
| COc1ccc(CCNS(=O)(=O)c2cccc3cccnc23)cc1OC | inactive | – |
| Cc1ccc(-c2nc3ccc(Br)cn3c2Cc2ccccc2C(F)(F)F)cc1 | inactive | – |
| Cc1cc(=O)c2ccc(NC(=O)c3ccccc3)cc2[nH]1 | inactive | – |
| CCCNC(=O)C1(C)CCCN(Cc2c(C)nn(-c3ccccc3)c2C)C1 (stereo unspecified) | inactive | – |
| COc1cccc(-n2c(SCC(=O)c3c[nH]c4ccccc34)nc3ccccc3c2=O)c1 | inactive | – |
| COc1ccc2oc(=O)cc(-c3cc4ccccc4o3)c2c1 | inactive | – |
| c1cc(-c2ccc3[nH]ccc3c2)n2ccnc2c1 | inactive | – |
| Cc1cccc(CN2CCN(C3CN(Cc4cn(Cc5cc(C)cc(C)c5)nn4)S(=O)(=O)C3)CC2)c1 (stereo unspecified) | inactive | – |
| NC(c1csc(NC(=O)Nc2cccc(C(F)(F)F)c2)n1)C1CCCCC1 (stereo unspecified) | 8.2 µM (active) | – |
| COC(=O)CCCCC1=CCC2C(=O)C=C(O)C2C1 (stereo unspecified) | inactive | – |
| CCN1C(=O)[C@H]2[C@@H](c3ccc(C(F)(F)F)cc3)N[C@]3(CCCN(Cc4ccc(Br)cc4)C3=O)[C@H]2C1=O | inactive | – |
| Cc1cccc(C(=O)Nc2nnc(S(=O)(=O)N3CCCCCC3)s2)c1 | inactive | – |

| Compound | Potency | activity, negative = less viability |
| --- | --- | --- |
| O=C(Nc1cccc2ccccc12)NC1CC1 | inactive | – |
| CC(C)C1Cc2[nH][nH]c(=O)c2C(c2ccc(Cl)cc2)O1 (stereo unspecified) | inactive | – |
| COc1ccc(NC(=O)N(C)C[C@@H]2OCc3cn(nn3)CCCC(=O)N([C@H](C)CO)C[C@H]2C)c(OC)c1 | inactive | – |
| O=C(C[C@H]1CC[C@@H](NC(=O)c2ccncc2)[C@@H](CO)O1)NCC1CC1 | inactive | – |
| CC1(c2cccc(Br)c2)NC(=O)N(CC(=O)NCCC2=CCCCC2)C1=O (stereo unspecified) | inactive | – |
| COc1ccc(-c2c(C)cc3oc(=O)cc(-c4ccccc4)c3c2C)cc1F | inactive | – |
| Nc1c(C(=O)Nc2ccc3c(c2)OCCO3)nnn1Cc1ccccc1 | inactive | – |
| C=C(C)COc1ccc(-c2n[nH]c(C)c2-c2ccccc2)c(O)c1 | 20.6 µM (active) | – |
| CCOc1cc(-c2cc(-c3ccc(NC(C)=O)cc3)nc(N)c2C#N)ccc1O | inactive | – |
| COCCNC(=O)c1cc2c(Br)ccc(Br)c2nc1N | inactive | – |
| NC(CSC(c1ccccc1)(c1ccccc1)c1ccc(-c2ccccc2)cc1)C(=O)O (stereo unspecified) | inactive | – |
| COc1cccc(C(=O)Nc2ccc(N3CCN(C(=O)c4ccco4)CC3)cc2)c1 | 23.1 µM (active) | – |
| Cc1ccc(S(=O)(=O)N2CCN(c3ncnc4ccccc34)CC2)cc1 | inactive | – |
| O=S1(=O)CC(N2CCN(CCO)CC2)CN1C1CCCC1 (stereo unspecified) | inactive | – |
| CCCCN1C[C@H](c2ccc(Br)cc2)[C@@H](CC(=O)Nc2ccc(Br)cc2)C1=O | inactive | – |
| C=CCSC1=C(C#N)C(c2cc(Br)c(O)c(OC)c2)CC(=O)N1 (stereo unspecified) | inactive | – |
| C[C@@H]1CN([C@H](C)CO)S(=O)(=O)c2ccc(C#CC3CCCCC3)cc2O[C@H]1CN(C)C(=O)Cc1ccncc1 | inactive | – |
| COc1ccc(CC2c3cc(OC)c(OC)cc3CC[N+]2(C)CCC(=O)OCCCCCOC(=O)CC[N+]2(C)CCc3cc(OC)c(OC)cc3C2Cc2ccc(OC)c(OC)c2)cc1OC (stereo unspecified) | 18.4 µM (active) | – |
| CCOC(=O)CSC1=C(C#N)C(c2sccc2C)CC(=O)N1 (stereo unspecified) | 2.51 µM (active) | – |
| O=C(NC1CCCCC1)c1ccc(-c2ccc(Cl)cc2)o1 | 18.4 µM (active) | – |
| CCCCN1C(=O)C(CC(=O)NC(c2ccccc2)c2ccccc2)CC(C(=O)N2CCOCC2)=C1C (stereo unspecified) | inactive | – |
| N#CCSc1nc(-c2ccccc2)nc2ccc(F)cc12 | inactive | – |
| CCc1nc2ccc(C(=O)NC3CCN(Cc4ccccc4)CC3)cn2c1N(CC)CCOC | inactive | – |
| CC(=O)OC[C@@H]1CN(Cc2ccccc2)C[C@H](n2cnc3c(NCc4ccco4)ncnc32)O1 | inactive | – |
| CCCOc1ccccc1C1CC(=O)Nc2cc3c(cc21)OCO3 (stereo unspecified) | 8.2 µM (active) | – |
| CC1=C(C(=O)N(C)C)CC(CC(=O)NCCN2CCOCC2)C(=O)N1Cc1ccccc1 (stereo unspecified) | inactive | – |

| Compound | Potency | activity, negative = less viability |
| --- | --- | --- |
| O=C1c2ccccc2-c2ccccc2NC1O (stereo unspecified) | inactive | – |
| O=C(Nc1ccccc1)c1ccccc1OCc1ccccc1 | inactive | – |
| CCCCCCN1C[C@H](O)[C@@H](n2cc(C3CC3)nn2)C[C@@H]1c1ccc(Cl)cc1 | inactive | – |
| COc1ccc(NC(=O)c2c(C)oc3c2CCCC3)cc1 | inactive | – |
| Cc1cccc2cc3c(N)c(C(=O)N4CCCc5ccccc54)sc3nc12 | 3.26 µM (active) | – |
| COC(=O)COc1cccc2c(=O)n(CC(=O)NCCc3ccc(OC)c(OC)c3)ccc12 | inactive | – |
| CC(=O)Nc1ccc(Nc2c([N+](=O)[O-])cc(S(C)(=O)=O)cc2[N+](=O)[O-])cc1 | inactive | – |
| CC(=O)C1=CCC(c2ccccc2)N(S(=O)(=O)c2ccc(C)cc2)C1 (stereo unspecified) | inactive | – |
| OC[C@@H]1CN(Cc2ccc3c(c2)OCO3)C[C@H](n2cnc3c(NCc4ccco4)ncnc32)O1 | inactive | – |
| COc1cc(NC(=O)c2[nH]cnc2C(N)=O)cc(C(=O)Nc2cccc(C(F)(F)F)c2)c1 | 18.4 µM (active) | – |
| CCOC(=O)C1=C(c2ccc(OC)cc2)C(=O)c2ccccc2C1=O | 5.8 µM (active) | – |
| COc1ccc(Nc2cc(Sc3ccc(OC)cc3)ncn2)cc1 | inactive | – |
| c1ccc(-c2nnc(N3CCOCC3)c3ccccc23)cc1 | inactive | – |
| CC1(C(=O)NS(=O)(=O)c2ccccc2Cl)CCN1C(=O)c1cccc(F)c1 (stereo unspecified) | inactive | – |
| Cc1cc(NC(=O)/C=C/C(=O)N(c2ccccc2C)C(C(=O)NC2CCCC2)c2ccc(F)cc2)no1 (stereo unspecified) | 11.2 µM (active) | – |
| CCC(=O)N1CCCC1(C)C(=O)Nc1ccc2c(c1)CCN2C(C)=O (stereo unspecified) | inactive | – |
| CC1=C(C(=O)N2CCOCC2)CC(CC(=O)NCC2CCCCC2)C(=O)N1Cc1ccc(F)cc1 (stereo unspecified) | inactive | – |
| COc1ccc(-c2ccc(C(=O)NC(C)C)c3occc23)c(C)c1 | inactive | – |
| CC1CCCCN1CCCNC(=O)Cn1ncc2c([nH]c3ccccc32)c1=O (stereo unspecified) | inactive | – |
| Cc1ccc(C(=O)OCC(=O)NC2CCCCCCC2)cc1C | inactive | – |
| NC1=CC(=O)C(=O)c2cccnc21 | 25.9 µM (active) | – |
| CCN(/N=C/c1ccccc1)c1cc(=O)n(C)c(=O)[nH]1 | inactive | – |
| C=CCNC(=O)/C(=C\c1cccc([N+](=O)[O-])c1)NC(=O)c1ccccc1 | inactive | – |
